# In PubChem BioAssay (NCI):
# The panel holds about 83,000 compounds, 20% with a hit somewhere; the sample as a whole holds those more often.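 48-hour exposure, single concentration, 96-well plates; percent growth endpoint where 0 means no net growth. Active: below 10.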 Calls of active or inactive are those of the source.
# Tested on: COLO 205 colon
# Test: NCI-60 one-dose screen, 48 h (100 = growth as untreated, 0 = no growth, -100 = all killed)
# Settings: 10 µM unless noted
# Procedure: Cells are grown in 96 well plates and exposed to the test compound for 48 hours. Compounds are tested at a single concentration, which is 10^-5 M for most compounds. The reported endpoint is percent growth (GI% or GIPRCNT), where numbers from 0 - 100% represent growth inhibition, and numbers from -100% - 0 represent cell death. For example, a value of 40 represents 60% growth inhibition. A value of 0 means no net growth occurred over the course of the experiment. A value of -40 indicates 40% of cells at the beginning of the experiment died by the end of the experiment. A value of -100 means all cells are dead at the end of the experiment.
# NCI-60 Human Tumor Cell Lines Screen was performed using the standard one-dose NCI protocol, which is described in more detail at https://dtp.cancer.gov/discovery_development/nci-60/default.htm.
# Compounds with GIPRCNT values below 10 were considered active. Activity score was based on GIPRCNT using the following formula: […]
# Score is 0 for GIPRCNT values of 100 or above, 50 for GIPRCNT values of 0, and 100 for GIPRCNT values of -100.
row,Structure (SMILES),growth
1,CCN1CCN(C(=O)[C@]23CCC(C)(C)C[C@@H]2C2=CC[C@@H]4[C@@]5(C)C/C(=C/c6ccncc6)C(=O)C(C)(C)[C@@H]5CC[C@@]4(C)[C@]2(C)CC3)CC1,-15.3% (active)
2,CCc1nnc(NC(=O)c2ccoc2COc2ccccc2)s1,44.2% (inactive)
3,CCCCCCCN(CCCCCCC)C(=N)c1ccnc2ccccc12,-72.9% (active)
4,CC/C=C\C[C@H]1CC=C2C(=O)C=C[C@@H]2CC=CCCCC(=O)O[C@@H](CCCCC)CC=C2C(=O)C=C[C@@H]2CC=CCCCC(=O)O[C@@H](CCCCC)CC=C2C(=O)C=C[C@@H]2CC=CCCCC(=O)O[C@@H](CCCCC)CC=C2C(=O)C=C[C@@H]2CC=CCCCC(=O)O1,-26.7% [7.9 µM] (active)
5,O=c1[nH]c(=S)[nH]c2nc[nH]c12,123% (inactive)
6,O=[N+]([O-])c1ccc(/C=N\Nc2ccccc2)cc1,105% (inactive)
7,CC(C)=CCC[C@](C)(O)[C@H]1CC[C@]2(C)[C@@H]1CC[C@@H]1[C@@]3(C)C/C(=C/c4cccc([N+](=O)[O-])c4)C(=O)C(C)(C)[C@@H]3CC[C@]12C,94% (inactive)
8,COc1cc(-c2cc(-c3nc4ccccc4[nH]3)[nH]n2)cc(OC)c1OC,47.3% (inactive)
9,C[C@H]1OC(=O)/C=C/[C@@H](O)[C@@H](O)CCCCCCCC[C@@H]1O,95.1% (inactive)
10,Cc1ccc(-c2ccc(Nc3ccccc3)nn2)cc1S(N)(=O)=O,96% (inactive)
11,c1cnc2[nH]cc(-c3csc(-c4cn(CCCN5CCCCC5)c5ccccc45)n3)c2c1,-74% (active)
12,N#Cc1c(-c2ccc(O)cc2)c2c(N)nn(-c3ccccc3)c2[nH]c1=O,122% (inactive)
13,N#C/C(=C\c1ccc(-c2ccc(Br)cc2)o1)c1nc(-c2cccs2)cs1,125% (inactive)
14,Cc1ccc2oc(=O)cc(-c3sc(N4CCCCC4)nc3-c3ccccc3)c2c1,97.3% (inactive)
15,Cn1c(=O)c2c(ncn2CCC(=O)Nc2ccc(F)cc2)n(C)c1=O,108% (inactive)
16,COc1cccc(-c2nn(-c3ccccc3)cc2-c2ccnc(NCCCNS(=O)(=O)c3ccc(Br)cc3)c2)c1,20.8% (inactive)
17,COc1ccc(-c2nc3ccccn3c2-c2nc3ccc(Cl)cc3[nH]2)cc1,110% (inactive)
18,COc1cc(/C=C/c2cc(/C=C/c3ccc(O)c(OC)c3)n(-c3ccccc3)c(=O)n2)ccc1O,71.3% (inactive)
19,N#CC1C(=N)Cc2ccccc2-c2ccccc21 (stereo not given),51.4% (inactive)
20,CC(=O)O[C@H]1CC[C@@]2(C)C(=CC[C@@H]3[C@@H]2CC[C@]2(C)C(=O)N(O)C(=O)C[C@@H]32)C1,112% (inactive)

row,Structure (SMILES),growth
1,c1ccc2c(-c3nc(-c4c[nH]c5ncccc45)cs3)c[nH]c2c1,66.3% (inactive)
2,C=C(C)[C@@H]1CC[C@]2(C)CC[C@]3(C)[C@H](CC[C@@H]4[C@@]5(C)CCCNC(C)(C)[C@@H]5CC[C@]43C)[C@@H]12,8.77% (active)
3,Cc1ccc(S(=O)(=O)Nc2ccc(-c3cc(-c4cccc(F)c4)c(C#N)c(=O)[nH]3)cc2)cc1,115% (inactive)
4,c1csc(-c2nc(-c3cc4ccccc4c(N4CCOCC4)n3)cs2)c1,20.5% (inactive)
5,C=C1C(=O)O[C@H]2[C@H]1CC/C(Cn1cc(-c3ccc(F)cc3)nn1)=C\CC[C@@]1(C)O[C@@H]21,-84.4% (active)
6,CN(C)CCCC1(c2ccc(F)cc2)OCc2cc(-c3ccc(C(F)(F)F)nc3)ccc21 (stereo not given),60.7% (inactive)
7,O=C(O)c1cccc2c1C(=O)N(c1ccc3c(c1)Cc1ccccc1-3)C2=O,121% (inactive)
8,COc1ccc2nc(-c3cc(-c4cc(OC)c(OC)c(OC)c4)n[nH]3)[nH]c2c1,-20% (active)
9,COc1ccc2[nH]c(-c3ccc(Cl)cc3)cc(=O)c2c1,105% (inactive)
10,CC(C)(C)n1cc(-c2ccnc(NCCCNS(=O)(=O)c3ccc(Cl)cc3)c2)c(-c2cccc(F)c2)n1,43.4% (inactive)
11,C=C(C)[C@@H]1CC[C@]2(C(=O)O)CC[C@]3(C)[C@H](CC[C@@H]4[C@@]5(C)C/C(=C/c6ccc(OC)cc6)C(=O)C(C)(C)[C@@H]5CC[C@]43C)[C@@H]12,2.57% (active)
12,CC(=O)c1c(C)[nH]c(-c2nc3ccc(N4CCN(C)CC4)cc3[nH]2)c1-c1ccc(N(C)C)cc1,7% (active)
13,c1ccc2[nH]c(-c3ccc(Nc4nc(N5CCCCC5)nc(N5CCOCC5)n4)cc3)nc2c1,-61.3% (active)
14,O=C1c2cccc3cccc(c23)C(=O)N1CC#Cc1ccc2c3c(cccc13)C(=O)N(CCN1CCNCC1)C2=O,93.5% (inactive)
15,COc1ccc(/C=C/C(=O)c2ccc([N+](=O)[O-])cc2)cc1,114% (inactive)
16,Nc1nc(Br)nc2c1ncn2C1CC(O)C(CO)O1 (stereo not given),62.8% (inactive)
17,CCc1ccccc1NC(=O)c1sc2nc3c(cc2c1N)CCCC3,36% (inactive)
18,Nc1c2c(nc3ccc(Br)cc13)CC(c1ccccc1)CC2=O (stereo not given),18.6% (inactive)
19,O=C(O)c1cccc2c1Cc1cc([N+](=O)[O-])ccc1-2,107% (inactive)
20,Nc1ccc(Cl)cn1,108% (inactive)
